Reference: PubChem BioAssay (EPA / NIEHS)
The source made the active and inactive calls. How the source made its calls: active means hit-call score of the fitted dose curve at least 0.9, where 1 is the maximum; inactive means score below 0.9.

Key:
Details in all cases: mRNA level, 48 h; actives raise or lower the signal
[1] = read-out: Fatty acid synthase (Homo sapiens) (UniProt P49327); experiment: LTEA_HepaRG_FASN: Life Technologies and Expression Analysis (LTEA) Assay for Fatty Acid Synthase (FASN) using HepaRG (AID 2283448);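 on AC50: differentiated human HepaRG liver cells in serum-free induction medium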
How it was run: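 Cells were plated, cultured 48 h, switched to serum-free induction medium, then dosed in duplicate (max 100 uM, half-log dilutions, 0.5% DMSO) for 48 h. RNA was then isolated and FASN quantified by qRT-PCR.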

[2] = read-out: Cyclin D2 (CCND2), CCND2 (gene 894); experiment: LTEA_HepaRG_CCND2: Life Technologies and Expression Analysis (LTEA) Assay for Cyclin D2 (CCND2) using HepaRG (AID 2283449)
How it was run: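 CCND2 transcript levels, quantified by qRT-PCR and normalised to three housekeeping genes, were fitted bidirectionally against 0.5% DMSO. HepaRG cultures were dosed 48 h in duplicate with an 8-point half-log series up to 100 uM.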

[3] = read-out: Cyclin Dependent Kinase Inhibitor 1A (CDKN1A), CDKN1A (gene 1026); experiment: LTEA_HepaRG_CDKN1A: Life Technologies and Expression Analysis (LTEA) Assay for Cyclin Dependent Kinase Inhibitor 1A (CDKN1A) using HepaRG (AID 2283450)
How it was run: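 HepaRG, 48 h dosing, 8-pt half-log series from 100 uM top, 0.5% DMSO vehicle, duplicates. Readout: TaqMan qRT-PCR of CDKN1A transcript, housekeeping-normalized (ACTB, GAPDH, POLR2A). Up/down curve fit relative to DMSO.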

[4] = read-out: Cyclin D1 (CCND1), CCND1 (gene 595); experiment: LTEA_HepaRG_CCND1: Life Technologies and Expression Analysis (LTEA) Assay for Cyclin D1 (CCND1) using HepaRG (AID 2283451);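 on AC50: differentiated human HepaRG liver cells in serum-free induction medium; TaqMan qRT-PCR transcript level normalised to ACTB GAPDH and POLR2A housekeeping genes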
How it was run: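 qRT-PCR (Fluidigm 96.96 array) read-out of transcript level, housekeeping-normalized (ACTB/GAPDH/POLR2A). HepaRG cells, 48 h chemical exposure, 8-point half-log series from 100 uM, 0.5% DMSO vehicle; gain or loss relative to DMSO baseline.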

[5] = read-out: catalase (CAT), CAT (gene 847); experiment: LTEA_HepaRG_CAT: Life Technologies and Expression Analysis (LTEA) Assay for catalase (CAT) using HepaRG (AID 2283452)
How it was run: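 Expression of CAT was quantified by TaqMan qRT-PCR with ACTB/GAPDH/POLR2A normalization after 48 h chemical exposure of HepaRG. Eight-point half-log series, top 100 uM, in 0.5% DMSO; gain or loss fitted against vehicle.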

[6] = read-out: flavin-containing dimethylaniline monooxygenases 3 (FMO3), FMO3 (gene 2328); experiment: LTEA_HepaRG_FMO3: Life Technologies and Expression Analysis (LTEA) Assay for flavin-containing dimethylaniline monooxygenases 3 (FMO3) using HepaRG (AID 2283453);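 on AC50: differentiated human HepaRG liver cells in serum-free induction medium; FMO3 transcript by TaqMan qRT-PCR normalized to ACTB GAPDH and POLR2A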
How it was run: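 FMO3 transcript quantified by TaqMan qRT-PCR against three housekeeping genes after 48 h chemical exposure of HepaRG cells. Eight-point half-log series, top 100 uM, 0.5% DMSO vehicle; phenobarbital 1mM induction control; up- or down-regulation fitted.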

[7] = read-out: Cytochrome P450 (CYP1A1), CYP1A1 (gene 1543); experiment: LTEA_HepaRG_CYP1A1: Life Technologies and Expression Analysis (LTEA) Assay for Cytochrome P450 (CYP1A1) using HepaRG (AID 2283454)
How it was run: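 qRT-PCR read-out: CYP1A1 transcript normalized to three housekeeping genes, fitted bidirectionally against 0.5% DMSO vehicle baseline. Human HepaRG cells, 48 h chemical exposure, 8-point half-log series topping at 100 uM.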

[8] = read-out: CFLAR gene, CFLAR (gene 8837); experiment: LTEA_HepaRG_CFLAR: Life Technologies and Expression Analysis (LTEA) Assay for CFLAR gene using HepaRG (AID 2283455)
How it was run: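 Transcript level by qRT-PCR (normalized to ACTB, GAPDH and POLR2A) after 48 h chemical exposure of HepaRG cells, top concentration 100 uM with half-log steps, 0.5% DMSO vehicle, duplicates; fitted bidirectionally against DMSO baseline.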

[9] = read-out: Forkhead box O1 (FOXO1), FOXO1 (gene 2308); experiment: LTEA_HepaRG_FOXO1: Life Technologies and Expression Analysis (LTEA) Assay for Forkhead box O1 (FOXO1) using HepaRG (AID 2283456)
How it was run: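 FOXO1 transcript quantified by qRT-PCR after 48 h chemical exposure (top 100 uM, half-log steps, 0.5% DMSO) of HepaRG cells, housekeeping-normalized (ACTB/GAPDH/POLR2A). Changes fitted in both directions relative to vehicle.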

Measured: AC50

Chain of Fatty acid synthase (Homo sapiens) (P49327 whole entry, looked up): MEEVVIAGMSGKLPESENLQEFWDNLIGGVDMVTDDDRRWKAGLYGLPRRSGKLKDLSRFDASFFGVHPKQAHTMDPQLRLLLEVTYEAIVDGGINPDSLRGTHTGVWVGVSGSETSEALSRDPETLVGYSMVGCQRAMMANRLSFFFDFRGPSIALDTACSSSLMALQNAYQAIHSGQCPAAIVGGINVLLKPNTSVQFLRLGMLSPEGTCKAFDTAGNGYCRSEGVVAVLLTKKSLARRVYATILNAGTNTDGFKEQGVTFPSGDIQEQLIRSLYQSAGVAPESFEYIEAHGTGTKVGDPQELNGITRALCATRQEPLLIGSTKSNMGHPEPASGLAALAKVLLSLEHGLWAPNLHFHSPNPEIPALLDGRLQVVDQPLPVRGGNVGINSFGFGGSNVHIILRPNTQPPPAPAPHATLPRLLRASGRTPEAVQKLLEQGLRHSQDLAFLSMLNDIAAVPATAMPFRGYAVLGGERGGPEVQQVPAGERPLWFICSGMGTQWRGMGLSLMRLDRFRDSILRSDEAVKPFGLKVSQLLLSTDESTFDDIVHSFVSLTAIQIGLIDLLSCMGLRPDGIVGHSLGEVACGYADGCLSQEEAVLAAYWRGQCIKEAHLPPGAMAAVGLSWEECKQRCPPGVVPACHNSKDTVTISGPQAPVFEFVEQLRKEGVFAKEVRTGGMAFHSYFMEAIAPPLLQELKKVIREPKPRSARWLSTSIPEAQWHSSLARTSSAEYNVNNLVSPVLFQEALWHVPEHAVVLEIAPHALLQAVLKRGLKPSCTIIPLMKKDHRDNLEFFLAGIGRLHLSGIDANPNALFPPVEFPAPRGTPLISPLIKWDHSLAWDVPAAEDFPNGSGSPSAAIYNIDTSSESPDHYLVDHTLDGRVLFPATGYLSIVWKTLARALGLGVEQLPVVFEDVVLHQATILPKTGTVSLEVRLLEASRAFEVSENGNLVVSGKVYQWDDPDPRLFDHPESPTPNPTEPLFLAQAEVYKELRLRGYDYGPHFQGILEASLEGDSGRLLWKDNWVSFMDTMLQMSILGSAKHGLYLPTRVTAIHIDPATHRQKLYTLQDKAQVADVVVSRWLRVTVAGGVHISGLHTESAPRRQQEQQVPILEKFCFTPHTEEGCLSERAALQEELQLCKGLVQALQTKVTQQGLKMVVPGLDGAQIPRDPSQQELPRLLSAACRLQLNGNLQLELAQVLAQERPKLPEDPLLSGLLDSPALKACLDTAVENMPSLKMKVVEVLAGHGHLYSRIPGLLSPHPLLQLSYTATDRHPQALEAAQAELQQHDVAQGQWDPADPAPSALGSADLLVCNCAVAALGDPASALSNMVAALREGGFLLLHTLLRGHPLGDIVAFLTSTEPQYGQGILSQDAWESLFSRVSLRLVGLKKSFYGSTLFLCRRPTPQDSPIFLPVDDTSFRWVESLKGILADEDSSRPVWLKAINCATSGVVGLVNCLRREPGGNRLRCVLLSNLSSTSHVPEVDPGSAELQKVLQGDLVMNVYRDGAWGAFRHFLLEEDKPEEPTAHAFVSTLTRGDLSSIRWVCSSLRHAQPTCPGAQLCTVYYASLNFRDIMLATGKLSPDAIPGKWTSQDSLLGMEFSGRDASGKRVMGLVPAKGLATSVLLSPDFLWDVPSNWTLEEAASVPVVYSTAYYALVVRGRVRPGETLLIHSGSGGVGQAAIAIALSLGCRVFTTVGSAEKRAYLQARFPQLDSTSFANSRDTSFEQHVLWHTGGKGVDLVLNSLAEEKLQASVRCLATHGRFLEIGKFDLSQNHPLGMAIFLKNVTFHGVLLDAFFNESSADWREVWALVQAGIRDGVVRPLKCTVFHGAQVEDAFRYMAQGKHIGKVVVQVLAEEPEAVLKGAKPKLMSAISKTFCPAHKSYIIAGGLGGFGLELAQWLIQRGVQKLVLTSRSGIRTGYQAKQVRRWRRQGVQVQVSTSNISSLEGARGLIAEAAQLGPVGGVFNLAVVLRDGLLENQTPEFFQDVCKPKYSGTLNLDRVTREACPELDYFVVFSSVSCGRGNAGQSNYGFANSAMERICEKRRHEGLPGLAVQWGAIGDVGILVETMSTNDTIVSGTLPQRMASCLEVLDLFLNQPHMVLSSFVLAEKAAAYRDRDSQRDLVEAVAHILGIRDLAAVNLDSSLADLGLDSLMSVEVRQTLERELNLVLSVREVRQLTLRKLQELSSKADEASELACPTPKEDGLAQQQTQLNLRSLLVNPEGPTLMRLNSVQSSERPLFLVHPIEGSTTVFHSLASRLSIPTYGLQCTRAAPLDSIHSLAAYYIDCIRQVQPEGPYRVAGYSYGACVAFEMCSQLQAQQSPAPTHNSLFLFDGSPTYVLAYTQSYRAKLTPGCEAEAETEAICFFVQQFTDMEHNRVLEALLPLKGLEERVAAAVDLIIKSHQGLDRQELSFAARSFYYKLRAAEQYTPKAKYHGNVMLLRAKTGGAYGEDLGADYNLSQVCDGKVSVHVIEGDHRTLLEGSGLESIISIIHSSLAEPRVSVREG

COCCOCCOC
inactive: [1] | [2] | [3] | [4] | [5] | [6]
active: [7] 1.22 µM | [8] 0.253 µM

Oc1ccc2ccccc2c1N=Nc1ccccc1
inactive: [2] | [3] | [9]
active: [1] 1.16 µM | [4] 9.92 µM | [5] 9.92 µM | [6] 10.4 µM | [7] 0.14 µM | [8] 11.3 µM

CC(=O)Oc1ccccc1C(=O)O
inactive: [1] | [2] | [3] | [4] | [5] | [6] | [8]
active: [7] 50 µM

CC(CO)OC(C)CO (stereo not given) (tested in a mixture with another compound)
active: [7] 50 µM
inactive: [1] | [2] | [3] | [4] | [5] | [6] | [8] | [9]

Cc1ccc(C)c(O)c1C
inactive: [1] | [2] | [3] | [4] | [5] | [6] | [8]
active: [7] 68 µM

CC=Cc1ccc(O)c(OC)c1
inactive: [1] | [2] | [3] | [4] | [5] | [6] | [8]
active: [7] 50 µM

CCCCCCCCCCCC(=O)OC
active: [7] 60.3 µM
inactive: [1] | [2] | [3] | [4] | [5] | [6] | [8] | [9]

Nc1nc(N)c2nc(CNc3ccc(C(=O)N[C@@H](CCC(=O)O)C(=O)O)cc3)cnc2n1
inactive: [2] | [3] | [4] | [5] | [6] | [7] | [8] | [9]
active: [1] 0.0999 µM

Cc1cccc(C)c1O
inactive: [1] | [2] | [3] | [4] | [5] | [6] | [8]
active: [7] 50 µM

Cc1ccc(C)c(C)c1
inactive: [1] | [2] | [3] | [4] | [5] | [6] | [7] | [8]

CCCCCCCCCCCCCO
inactive: [1] | [2] | [3] | [4] | [5] | [6] | [7] | [8] | [9]

Cc1cc(=O)[nH]c(=S)[nH]1
inactive: [1] | [2] | [3] | [4] | [5] | [6] | [8]
active: [7] 50 µM

CC1=C(/C=C/C(C)=C/C=C/C(C)=C/CO)C(C)(C)CCC1
active: [7] 64.1 µM
inactive: [1] | [2] | [3] | [4] | [5] | [6] | [8] | [9]

CCOC(=O)C(C)(C)Oc1ccc(Cl)cc1
inactive: [1] | [3] | [4] | [5] | [6] | [8] | [9]
active: [2] 12.2 µM | [7] 50 µM

CCNc1cccc(C)c1
active: [7] 50 µM
inactive: [1] | [2] | [3] | [4] | [5] | [6] | [8] | [9]

CN1CCCC1=O
inactive: [1] | [2] | [3] | [4] | [5] | [6] | [8]
active: [7] 50 µM

CCCCCCCCCCCCCCCCCC(=O)O
active: [7] 50 µM
inactive: [1] | [2] | [3] | [4] | [5] | [6] | [8]

C=CCc1ccc(O)c(OC)c1
inactive: [1] | [2] | [3] | [4] | [5] | [6] | [7] | [8] | [9]

CCCCCCCCCCCCCCCC
inactive: [1] | [2] | [3] | [4] | [5] | [6] | [8] | [9]
active: [7] 50 µM

CC(=O)OCCOCCOCCOC(C)=O
inactive: [1] | [2] | [3] | [4] | [5] | [6] | [7] | [8]

CN1CCN(Cc2cc(-c3ccc4[nH]c(=O)oc4c3)co2)[C@@H](c2ccc(F)cc2)C1
inactive: [1] | [2] | [3] | [6] | [8]
active: [4] 82.5 µM | [5] 81.7 µM | [7] 61.3 µM

CCCCc1ccc2c(n1)[C@@H](c1ccc(OC)cc1C[C@H](C)C(=O)O)[C@H](C(=O)O)[C@H]2c1ccc2c(c1)OCO2
active: [7] 71.7 µM
inactive: [1] | [2] | [3] | [4] | [5] | [6] | [8]

COC(=O)c1ccc(O)cc1
inactive: [1] | [2] | [3] | [4] | [5] | [6] | [7] | [8] | [9]

C[Si]1(C)O[Si](C)(C)O[Si](C)(C)O[Si](C)(C)O1
inactive: [1] | [2] | [3] | [4] | [5] | [6] | [7] | [8]

Nc1ccc(S(=O)(=O)c2ccc(N)cc2)cc1
inactive: [1] | [2] | [3] | [4] | [5] | [6] | [7] | [8]

COc1ccc2c(c1)c(CC(=O)O)c(C)n2C(=O)c1ccc(Cl)cc1
inactive: [1] | [2] | [3] | [4] | [5] | [6] | [7] | [8] | [9]

Cc1ccc2ncccc2c1
active: [7] 50 µM
inactive: [1] | [2] | [3] | [4] | [5] | [6] | [8] | [9]

O=[N+]([O-])C(CO)(CO)CO
active: [7] 25.3 µM
inactive: [1] | [2] | [3] | [4] | [5] | [6] | [8]

COc1cc(-c2nc(NC(=O)c3cc4cc(C)cc(C)c4n3CC(=O)O)sc2CCC2CCCCC2)c(OC)cc1Cl
active: [4] 18.4 µM | [5] 7.6 µM | [6] 8.16 µM | [8] 19.8 µM | [9] 42.2 µM
inactive: [1] | [2] | [3] | [7]

COc1cc(C=O)ccc1O
inactive: [1] | [2] | [3] | [4] | [5] | [6] | [7] | [8] | [9]

Cc1ccc(N(C)C)cc1
inactive: [1] | [2] | [3] | [4] | [5] | [6] | [8]

CCCCCCOCCO
inactive: [1] | [2] | [3] | [4] | [5] | [6] | [8] | [9]

O=C(OCCCCCOC(=O)c1ccccc1)c1ccccc1
inactive: [1] | [3] | [5]
active: [2] 2.48 µM | [4] 2.78 µM | [6] 0.503 µM | [7] 1.18 µM | [8] 0.228 µM | [9] 1.19 µM

Cc1ccc(C(C)C)c(O)c1
inactive: [1] | [2] | [3] | [4] | [5] | [6] | [8] | [9]

CC1(C)CC(N=C=O)CC(C)(CN=C=O)C1 (stereo not given)
active: [1] 69.7 µM
inactive: [2] | [3] | [4] | [5] | [6] | [8]

Cc1oc(-c2ccccc2)nc1CCOc1cccc2c1ccn2CCC(=O)O
inactive: [2]
active: [1] 11.9 µM | [3] 71.2 µM | [4] 50 µM | [5] 88.3 µM | [6] 76.7 µM | [8] 10.7 µM | [9] 85.6 µM

CCCCN(CCCC)CCCC
inactive: [1] | [2] | [3] | [4] | [5] | [6] | [8]

CN[C@H]1CC[C@@H](c2ccc(Cl)c(Cl)c2)c2ccc(S(N)(=O)=O)cc21
active: [5] 50 µM | [6] 34.1 µM
inactive: [1] | [2] | [3] | [4] | [8]

NS(=O)(=O)c1cc2c(cc1Cl)NCNS2(=O)=O
inactive: [1] | [2] | [3] | [4] | [5] | [6] | [8]

Cc1c(C(=O)O)c(O)cc2c1C(=O)c1c(O)c([C@@H]3O[C@H](CO)[C@@H](O)[C@H](O)[C@H]3O)c(O)c(O)c1C2=O
inactive: [1] | [2] | [3] | [4] | [5] | [6] | [8]

Cc1ccc(Cl)cc1
inactive: [1] | [2] | [3] | [4] | [5] | [6] | [8]

COc1cc(S(=O)(=O)O)c(C)cc1N=Nc1c(O)ccc2cc(S(=O)(=O)O)ccc12
inactive: [1] | [2] | [3] | [4] | [5] | [6] | [8] | [9]
